From PubChem BioAssay (NCI)
This is part of a sample that, as a whole, favours compounds with a hit. Of some 83,000 tested, about 20% had one in any assay.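 Activity criterion: percent growth below 10, measured after cells in 96-well plates were exposed to a single compound concentration for 48 hours.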 A number with no mark means an inactive call. Active and inactive are the calls of the source.

Assays:
Assay in all cases: NCI-60 one-dose screen, 48 h (100 = growth as untreated, 0 = no growth, -100 = all killed)
Conditions in all cases: 10 µM unless noted
[1] = tested on: HCT-15 colon
[2] = tested on: HT29 colon
[3] = tested on: SNB-75 CNS
[4] = tested on: SNB-19 CNS
[5] = tested on: U251 CNS
[6] = tested on: PC-3 prostate
[7] = tested on: SK-MEL-5 melanoma
[8] = tested on: UACC-62 melanoma
[9] = tested on: LOX IMVI melanoma
[10] = tested on: SK-MEL-28 melanoma
[11] = tested on: SK-MEL-2 melanoma
[12] = tested on: EKVX NSCLC
[13] = tested on: SN12C renal
[14] = tested on: UO-31 renal
[15] = tested on: TK-10 renal
[16] = tested on: ACHN renal
[17] = tested on: CAKI-1 renal
[18] = tested on: A498 renal
[19] = tested on: CCRF-CEM leukemia
[20] = tested on: MOLT-4 leukemia

| Structure (SMILES) | growth [1] | growth [2] | growth [3] | growth [4] [%] | growth [5] | growth [6] [%] | growth [7] | growth [8] | growth [9] | growth [10] | growth [11] | growth [12] [%] | growth [13] [%] | growth [14] | growth [15] | growth [16] | growth [17] | growth [18] | growth [19] | growth [20] |
| --- | --- | --- | --- | --- | --- | --- | --- | --- | --- | --- | --- | --- | --- | --- | --- | --- | --- | --- | --- | --- |
| Cc1oc(-c2ccc(Cl)cc2)nc1/C=C/C(=O)c1ccccc1 | 97.5% | 107% | 93.2% | 97.6 | 97.5% | 93.6 | 99% | 87.5% | 99.6% | 105% | 100% | 95 | 95.6 | 83.9% | 122% | 101% | 91.9% | 101% | 97% | 92.3% |
| O=C(CSc1nc2sc3c(c2c(=O)n1-c1ccccc1)CCCCC3)N/N=C/c1ccc(F)cc1 | 48.6% | 26.2% | -65.4% (active) | 47.4 | 6.96% (active) | 45.8 | 50.7% | 83.5% | 37.1% | 48.9% | 91.9% | 80 | 16.3 | 88.2% | 69.1% | 26.8% | -13.7% (active) | 89.7% | 46% | 67.1% |
| C1=CN2CC(c3ccccc3)=NNC2c2ccccc21 (stereo not given) | 96.6% | 99.4% | 37.5% | 105 | 103% | 81.9 | 92.8% | 75.5% | 92.8% | 126% | 89.7% | 73.4 | 88.8 | 53.8% | 120% | 85.7% | 65.2% | 104% | 88.3% | 40.2% |
| Cn1c(O)c(C=NCCN=Cc2c(O)n(C)c(=O)n(C)c2=O)c(=O)n(C)c1=O | 107% | 97.1% | 88.3% | 97.6 | 102% | 90.4 | 98.7% | 84.1% | 93.2% | 109% | 120% | 102 | 95.6 | 84.7% | 116% | 101% | 94.4% | 127% | 7.42% (active) | -46.6% (active) |
| O=C(Nc1cc(Cl)ccc1O)c1ccc(Nc2ccnc(C(F)(F)F)c2)cc1 | 30.9% | 95.5% | 69.2% | 24.6 | 31.7% | 14.7 | 47.1% | 27.7% | 27.8% | 83.6% | 41.4% | 71.2 | 35.6 | 12.6% | 79% | 23.7% | 58.7% | 35.8% | 2.44% (active) | 19.2% |
| CN1CCN(c2ccc(NC(=O)c3nc4ccc5[nH]ncc5c4c4c3CCCC4)cc2C(F)(F)F)CC1 | 2.8% (active) | 20.5% | 84.7% | 81.6 | 78% | 65.4 | 75.8% | 89% | -81.7% (active) | 89.5% | 88.2% | 88.2 | 32.6 | 64.3% | 109% | 15.2% | 19.4% | 82.4% | 5.81% (active) | 36.1% |
| COc1ccc2cc(C(=O)c3coc4ccc(O)cc34)ccc2c1 | 103% | 95.6% | 101% | 104 | 103% | 95.5 | 99.5% | 98.7% | 97.4% | 111% | 97% | 103 | 98.8 | 68.4% | 103% | 107% | 92.6% | 105% | 56.4% | 81.1% |
| c1cc2[nH]ncc2cc1-c1nc2ccc3[nH]ncc3c2c2c1CCCC2 | 7.1% (active) | 4.84% (active) | -3.31% (active) | 24.3 | 15.7% | 23.1 | -56.1% (active) | 1.74% (active) | 16.2% | -0.43% (active) | -48.7% (active) | 17.8 | 20.6 | -0.203% (active) | 8.08% (active) | 9.47% (active) | 9.5% (active) | -1.43% (active) | 9.05% (active) | -6.76% (active) |
| O=C1c2c(c3c4ccccc4[nH]c3c3ccc4ccccc4c23)C(=O)N1CCN1CCCCC1 | 25% | 11.8% | 52.6% | 42.4 | 10.8% | 53.3 | 55.4% | 42.8% | 30.2% | 98.1% | 90.5% | 75.5 | 22.6 | 39.7% | 87.4% | 12.7% | 24.7% | 45.7% | 3.2% (active) | 7.16% (active) |
| CCOc1ccc(NC(=O)CSc2oc(-c3ccccc3)nc2S(=O)(=O)c2ccc(F)cc2)cc1 | 77% | 73.7% | 103% | 88 | 53.4% | 55.7 | 79.7% | 62.8% | 74.1% | 72.6% | 81.4% | 82.7 | 89.4 | 94.5% | 83% | 73.7% | 82.8% | 63.7% | 79.8% | 63.9% |
| COCCn1cc(-c2nc(-c3cc4cccnc4n3CCOC)cs2)c2cc(OC)ccc21 | 17% | 21.9% | 62.6% | 91.1 | 69.8% | 29.3 | 36.7% | 80.7% | 15.4% | 87.2% | 71.6% | 26 | 78.8 | 61.9% | 14% | 68.3% | 70.4% | 66.8% | 35.2% | 58.4% |
| COc1ccc(C(=O)C2C(c3ccc(OC)cc3)CN(C)C23C(=O)Nc2ccccc23)cc1 (stereo not given) | 86.9% | 84.3% | 76.7% | 86 | 92.9% | 75.3 | 99.1% | 66.3% | 93% | 105% | 96.9% | 91 | 92.1 | 70.3% | 103% | 95.5% | 68.2% | 99.8% | 97.4% | 88.1% |
| CCCCN[C@H]1CC[C@@]2(C)[C@@H](CC[C@@]3(C)[C@H]2[C@H](O)C[C@H]2/C(=C(\CCC=C(C)C)C(=O)OC)[C@@H](OC(C)=O)C[C@@]23C)[C@@H]1C | 98.8% | 95.7% | 82.9% | 104 | 98.2% | 95.2 | 93.7% | 95.5% | 97.9% | 93.4% | 106% | 96.9 | 94.6 | 81.5% | 97.4% | 91.7% | 90.6% | 97.7% | 41.3% | 10.6% |
| CC(C)c1ccc(NC(=O)Nc2ccc(NC(=O)CCCC(=O)NOCc3ccccc3)cc2)cc1 | 99.8% | 79.4% | 80.2% | 91.3 | 85.6% | 93.3 | 83.8% | 89.2% | 82.2% | 94.4% | 87.7% | 105 | 92.8 | 85% | 103% | 87.4% | 87.9% | 96.4% | 75.1% | 71.1% |
| Cc1nn(-c2ccccc2)c(Oc2ccccn2)c1-c1nc2ccccc2s1 | 91.4% | 92.6% | 97% | 100 | 97.8% | 91 | 84.4% | 91.4% | 97.3% | 106% | 99.2% | 90.4 | 100 | 88.2% | 103% | 98.3% | 82.3% | 106% | 102% | -49.2% (active) |
